In the library only some 2.9% were active in any assay of this set; here they are far more common.
TSG101-PTAP inh = blocks PTAP/TSG101 interaction to inhibit HIV-1 budding | Potency, µM (series often up to 115 µM), inactives show at the top dose activity change, negative = inhibition, hits mostly inhibitors | 340,000 tested, under 10 active | Q99816 | Fluorescence polarization, FITC-PTAP peptide / Tsg101 binding | AID 493005; active = well fitted inhibition curve with a large enough effect in the main read-out, with a control signal flat, not every such curve was filed as active; inconclusive = small, poorly fitted or top-dose-only effect, or effect the other way, or a change in a side signal; inactive = no such curve, though single readings can be large or run the other way; also: potency is read from the fitted curve at half-maximal effect; % of control where 0% means no effect
Target sequence (Q99816 whole entry, looked up): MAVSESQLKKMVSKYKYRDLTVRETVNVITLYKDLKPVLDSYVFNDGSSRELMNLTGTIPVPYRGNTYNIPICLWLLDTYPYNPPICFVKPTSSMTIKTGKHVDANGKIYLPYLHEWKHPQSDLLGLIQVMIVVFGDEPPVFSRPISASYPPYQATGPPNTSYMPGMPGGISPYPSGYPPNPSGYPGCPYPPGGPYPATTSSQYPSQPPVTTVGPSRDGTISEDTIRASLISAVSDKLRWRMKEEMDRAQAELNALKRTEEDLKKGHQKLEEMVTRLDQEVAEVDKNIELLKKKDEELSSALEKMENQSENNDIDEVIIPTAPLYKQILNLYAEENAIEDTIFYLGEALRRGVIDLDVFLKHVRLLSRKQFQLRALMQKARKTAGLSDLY
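Steps: Tsg101 binding domain dispensed (10 uM final), compounds pinned in DMSO, FITC-labeled PTAP-motif peptide added (50 nM final); after 20 min binding at room temperature, polarization measured.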
D3 antag = D3 dopamine receptor (human) antagonism; P35462; D3R cells, DiscoveRx beta-arrestin luminescence, antagonist mode; active compounds read low; max response, negative = inhibition, %; actives 2.5% (n = 360,000); AID 652054; in the data active = max response below about -50%; inconclusive = no clear call, values can overlap the other calls; also: % is scaled to controls: 0 for no effect and ±100 for the full control effect
Target sequence (P35462 whole entry, looked up): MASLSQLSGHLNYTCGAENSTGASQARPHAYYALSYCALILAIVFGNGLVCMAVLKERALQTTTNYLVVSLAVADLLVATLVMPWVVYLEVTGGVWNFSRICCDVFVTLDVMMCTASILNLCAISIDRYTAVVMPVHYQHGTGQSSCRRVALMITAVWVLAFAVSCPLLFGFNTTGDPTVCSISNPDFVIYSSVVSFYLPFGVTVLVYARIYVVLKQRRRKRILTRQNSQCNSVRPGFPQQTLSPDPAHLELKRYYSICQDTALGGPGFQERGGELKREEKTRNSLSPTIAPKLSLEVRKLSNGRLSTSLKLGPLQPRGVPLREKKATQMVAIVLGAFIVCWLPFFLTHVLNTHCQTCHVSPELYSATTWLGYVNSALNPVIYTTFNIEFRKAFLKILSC
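Cells expressing the human receptor were seeded at 1500 cells/well, incubated overnight at 37 degrees C in 5% CO2, then exposed to library compounds with dopamine controls for 90 minutes at 37 degrees C before luminescent detection.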
MmCpn inh = M. maripaludis TRiC chaperonin inhibition; actives 0.031% (n = 330,000); purified Mm-Cpn ATPase, ADP Transcreener TR-FRET; AID 504842; Potency, µM (highest dose often 76.9 µM), for the others: at the top dose activity, negative = inhibition, actives largely listed as inhibitors; active = well fitted inhibition curve with a large enough effect; inconclusive = small, poorly fitted or top-dose-only effect; also: potency is read from the fitted curve at half-maximal effect; % is scaled to controls: 0 for no effect and ±100 for the full control effect; nearly all actives have a fitted effect of over 80% in size
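ATPase turnover read by TR-FRET ADP competition (Eu cryptate antibody/ADP-d2, 665/590 nm): 10uM ATP final, 25nM Mm-CPN final, 30 min 37degC after 10-min compound preincubation, pH 7.4 Tris/KCl/MgCl2/DTT buffer.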
D3 ag = D3 dopamine receptor (human) agonism; max activation, %; P35462; AID 652048; actives 0.58% (n = 410,000); D3R DiscoveRx beta-arrestin cells, luminescence, 90 min; in the data active = max activation above about 30%; also: 0% is about no effect
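Cells at 1500/well, incubated overnight, then treated with pinned compounds (dopamine as control) for 90 min at 37 degrees C. DiscoveRx reagent added for 30 - 60 minutes at room temperature; luminescence read.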
Rango complex inh = prevents formation of the Rango-importin beta complex; Q14974; Rango CFP/YFP FRET sensor + importin beta, 45 min; Potency, µM (highest dose often 92.2 µM), without a hit: at the top dose inhibition of complex formation; actives 0.031% (n = 340,000); AID 540263;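 also: potency is read from the fitted curve at half-maximal effect; 0% = DMSO wells and 100% = buffer wells lacking importin beta; nearly all actives have a fitted effect of over 15% in size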
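FRET biosensor Rango (snurportin 1 IBB between N-terminal EYFP and C-terminal Cerulean), 50 nM in PBS/1 mM DTT/0.02% Tween-20/0.1% BSA, preincubated 5 min RT with compound; 0.125 microM importin beta added, 45 min RT, CFP/YFP FRET ratio read.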
Rango release inh = inhibition of RanGTP-driven Rango-importin beta dissociation; O95149+P62826; Biochemical FRET Rango-importin beta, RanGTP-induced dissociation; Potency, µM (top dose mostly 46.1 µM), for the others: at the top dose activity change, negative = inhibition; actives 0.071% (n = 340,000); AID 540253; also: potency is read from the fitted curve at half-maximal effect; % of control where 0% means no effect; nearly all actives have a fitted effect of over 45% in size
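Recombinant Rango FRET biosensor (EYFP–snurportin 1 IBB–cerulean CFP10) at 0.1 uM premixed with 0.25 uM importin beta in PBS, 1 mM DTT, 0.02% Tween-20, 0.1% BSA. Compound added 5 min; RanGTP-RCC1 (0.6 uM Ran, 2 mM GTP, 0.2 uM RCC1) then triggers release, read at 45 min.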
* hit, by the source's call; ? = inconclusive; . = not tested or not shown; [ ] = remark or other dose. Unless noted, calls follow the shape of the full dose curve.

SMILES | TSG101-PTAP inh | D3 antag | MmCpn inh | D3 ag | Rango complex inh | Rango release inh
COC(=O)C1=CN(C(C)C)C=C(C(=O)OC)C1c1cc2c(cc1Br)OCO2 | -1.6% | 26.7 | -10.7% | 33.3* | ? | ?
C=CCNC(=O)CN1CCN(C(c2ccccc2)c2ccccc2)CC1 | -4.3% | -0.8 | 0.6% | -24.8 | 1.3% | 3.3%
O=C(NCC(c1cccnc1)N1CCN(c2ccccc2F)CC1)c1ccco1 (stereo unspecified) | -6.1% | 6.3 | -3.1% | 1.8 | -1.4% | -3.6%
O=C(NCCN1CCOCC1)c1cc2sccc2n1Cc1ccc(F)cc1 | -7.4% | -96.8* | 0.0% | -65.2 | -1.5% | -4.2%
CCOc1ccc(C(=O)Cc2ccc3oc(C(=O)O)cc3c2)c(O)c1 | -1.4% | -62.4* | 2.5% | -18.7 | -0.6% | 2.4%
CCOc1ccc(CNC(=O)C2CCN(c3nc4ccccc4nc3C(F)(F)F)CC2)cc1OC | . | . | . | -3.8 | . | .
COC(=O)c1c(-c2ccc(Cl)cc2)noc1N1CCN(c2ccc(F)cc2)CC1 | . | . | . | 64.4* | . | .
COc1ccccc1NS(=O)(=O)c1ccc(-c2cc(C)no2)s1 | -1.8% | -0.5 | -0.2% | 51.4* | 1.6% | 6.8%
NC(=O)C1=C[C@@H](c2ccc(C(F)(F)F)cc2)C[C@@H](OCc2ccc(CO)cc2)O1 | -1.7% | -55.7* | . | -6.6 | -3.1% | -9.5%
CCCCC(=O)Nc1ccc(OCc2cc(=O)n3c(C)csc3n2)cc1 | . | . | . | 0.6 | . | .
CCOC(=O)COc1ccccc1/C=C\[N+](=O)[O-] | -9.1% | -103.2* | 0.3% | -11.7 | -1.7% | -11.7%
O=C(O)c1ccccc1NS(=O)(=O)c1ccc2ccccc2c1 | -3.7% | 8.6 | 3.2% | 2.1 | -2.8% | 20.9%
Cc1ccc(/C=N/n2c(-c3ccccc3)csc2=S)cc1 | . | . | . | -14.7 | . | .
CSc1cccc(CN2CCN(Cc3ccc(F)c(F)c3)C(CCO)C2)c1 (stereo unspecified) | -4.0% | -62.5* | 1.3% | -11.0 | -1.3% | -3.4%
COc1ccc(NC(=O)CCCNC(=O)Cn2cnc3sc(C)c(C)c3c2=O)cc1OC | -7.9% | -1.2 | 2.8% | 31.1* | -0.8% | 3.7%
Cn1c(CCc2ccc(N)cc2)nc2ccccc21 | -0.3% | -51.3* | 0.1% | -7.2 | 2.6% | 15.7%
Cc1ccccc1OCC(O)CN1CCC(C)CC1 (stereo unspecified) | 1.8% | -60.2* | -17.5% | -12.0 | -0.1% | 21.0%
CCOC(=O)c1ccc(NC(=S)N(CCCN2CCCC2)Cc2cccs2)cc1 | -1.9% | -20.7 | 2.2% | -13.0 | 4.9% | -7.3%
COCCn1nnnc1C(c1cccc(C#N)c1)N1CCCCCC1 (stereo unspecified) | -6.3% | -74.6* | -1.3% | -1.6 | -5.1% | 19.4%
COc1ccccc1CN1CCN(C(=O)c2ccco2)CC1 | -0.2% | 18.7 | -1.8% | 32.1* | 2.3% | 4.2%
Cc1ccc(CNC(=O)C2CCCCN2S(=O)(=O)c2ccc(F)cc2)cc1 (stereo unspecified) | . | . | . | -11.7 | . | .
CCOc1ccc(NC(=O)CC2C(=O)N(c3ccc(OC)cc3)C(=O)N2CCC2=CCCCC2)cc1 (stereo unspecified) | . | . | . | -0.4 | . | .
CC(C)N(Cc1cnn(C)c1)Cc1nc(-c2ccc(Cl)cc2)no1 | 2.9% | 14.9 | -3.1% | -1.5 | -2.0% | -9.9%
O=C(O)c1cccc(NC2=C(n3nnc4ccccc43)C(=O)c3ccccc3C2=O)c1 | -0.3% | -14.7 | 0.0% | 6.1 | -3.6% | 2.0%
COCCCNC(=O)CCCN1C(=O)CCn2nc(-c3cccn3C)cc21 | . | . | . | -8.2 | . | .
SMILES | TSG101-PTAP inh | D3 antag | MmCpn inh | D3 ag | Rango complex inh | Rango release inh
Cc1ccc(C(=O)N2CCN(Cc3ccc4c(c3)OCO4)CC2)c(Cl)c1 | -3.6% | -86.3* | -0.5% | -23.7 | 3.7% | -4.9%
Cc1nccn1C[C@@H]1CCc2c(c3ccccc3n2C)C1=O | 1.9% | -79.1* | 1.7% | -37.6 | -0.4% | 15.0%
CCOC(=O)c1ccc(NC(=S)N(CCCN2CCCC(C)C2)Cc2cccs2)cc1 (stereo unspecified) | -0.6% | -86.8* | 1.7% | -18.9 | 5.5% | -0.3%
CCN1CCCC1CNC(=O)c1ccc(Sc2ccccc2Cl)c([N+](=O)[O-])c1 (stereo unspecified) | 0.7% | -75.0* | 2.0% | -14.6 | -1.0% | 10.8%
COc1ccc(-c2nc3c(c(SCC(=O)Nc4ccccc4F)n2)Cc2cc(C)ccc2O3)cc1 | . | . | . | 10.3 | . | .
Cc1ccc(NC(=S)NC(=O)c2ccc(F)cc2)cc1S(=O)(=O)Nc1cccc(Cl)c1 | -2.5% | -59.8* | -4.6% | -19.1 | 13.9% | -4.0%
COc1cc(-c2c(C#N)c(N)nc3c2c(C)nn3-c2ccc(C)c(C)c2)cc(OC)c1OC | 1.8% | 6.1 | ? | 60.0* | ? | -13.3%
c1ccc(CN2CCN(Cc3nnc(-c4ccccc4)o3)CC2)cc1 | -4.9% | 2.5 | 0.3% | -1.6 | -0.3% | -10.6%
O=C(OCC(=O)N1CCCCC1)c1ccc2ccccc2n1 | -3.2% | 6.0 | 2.3% | 3.6 | -3.7% | 29.4%
O=C1C(O)=C(O)C(=O)c2ccccc21 | 1.1% | -25.2 | . | -9.7 | 8.8% | 9.6%
CCOc1ccc(NC(=O)Cn2nc(CC)n3c(cc4sccc43)c2=O)cc1 | . | . | . | 3.4 | . | .
COc1ccccc1Nc1nc(N)nc(CSc2nc(C)cc(C)n2)n1 | 1.3% | 12.2 | 0.9% | 3.5 | -0.7% | 2.4%
Cc1ccc(C(=O)CC(=O)c2ccc(C)cc2O)cc1 | -7.4% | -77.4* | -8.2% | -6.1 | 7.2% | 8.9%
Cc1cccc(NC(=O)CCN2CCN(C/C=C/c3ccccc3)CC2)c1 | -0.1% | -63.9* | 0.3% | 7.4 | 3.6% | 5.4%
O=C(c1ccc2c3c(cccc13)CC2)C1CCCN(Cc2ccccn2)C1 (stereo unspecified) | 2.2% | -51.2* | -3.7% | -33.3 | -3.8% | 2.7%
COc1ccc(CCNC(=O)CCn2c(=O)c3ccccc3n(Cc3ccccc3F)c2=O)cc1OC | . | . | . | 0.9 | . | .
